Experimental data as given in PubChem BioAssay (NCI).
This is part of a sample that, as a whole, favours compounds with a hit. Of some 83,000 tested, about 20% had one in any assay.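 Values shown are percent growth following 48 h exposure of cells in 96-well plates to a single concentration of compound; below 10 was considered active.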 A number with no mark means an inactive call. Activity calls are given as the source filed them.

Legend:
Assay in all cases: NCI-60 one-dose screen, 48 h (100 = growth as untreated, 0 = no growth, -100 = all killed)
Details in all cases: 10 µM
[1] = test system: DU-145 prostate
[2] = test system: K-562 leukemia
[3] = test system: MALME-3M melanoma
[4] = test system: MDA-MB-231 breast
[5] = test system: RXF 393 renal
[6] = test system: SF-268 CNS
[7] = test system: SF-295 CNS
[8] = test system: SF-539 CNS
[9] = test system: UACC-257 melanoma
[10] = test system: M14 melanoma
[11] = test system: HCT-15 colon
[12] = test system: HT29 colon
[13] = test system: SNB-75 CNS
[14] = test system: SNB-19 CNS
[15] = test system: U251 CNS
[16] = test system: PC-3 prostate
[17] = test system: SK-MEL-5 melanoma
[18] = test system: UACC-62 melanoma
[19] = test system: LOX IMVI melanoma
[20] = test system: SK-MEL-28 melanoma

SMILES | growth [1] | growth [2] | growth [3] | growth [4] | growth [5] | growth [6] | growth [7] | growth [8] | growth [9] | growth [10] | growth [11] | growth [12] | growth [13] | growth [14] | growth [15] | growth [16] | growth [17] | growth [18] | growth [19] | growth [20]
N#CCC1CCCC1 | 127% | 106% | 114% | 104% | 107% | 114% | 90.6% | 111% | 100% | 105% | 99.7% | 105% | 78.7% | 98.8% | 97.4% | 87.9% | 104% | 99.4% | 97.2% | 97.6%
CCCCCCCCCCCCCCCCCBr | 113% | 97.4% | 108% | 112% | 109% | 109% | 97% | 99.5% | 102% | 109% | 102% | 97.5% | 84.3% | 95.9% | 103% | 92.6% | 98.9% | 104% | 101% | 108%
C#Cc1ccc(-n2c(/C=C/c3cc(OC)c(OC)c(OC)c3)nc3ncccc3c2=O)cc1 | 45.3% | 25.6% | 50% | 58.6% | 36.4% | 63.3% | 38% | 78.8% | 53.8% | 71.9% | 48.6% | 16% | 34% | 88.9% | 79.3% | 43.8% | 9.66% (active) | 52.7% | 56.9% | 77.6%
CCOC(=O)[C@@H](Cc1ccccc1)NC(=O)c1[nH]c2ccc(Cl)cc2c(=O)c1C | 113% | 86.5% | 107% | 106% | 98.5% | 99.7% | 97.4% | 101% | 81.7% | 97.1% | 40.7% | 91.7% | 95.9% | 94.3% | 71.7% | 80.7% | 81.6% | 86.6% | 95.8% | 104%
Cc1ccccc1[P+](Cc1ccccc1)(c1ccccc1)c1ccccc1 | 41% | 7.69% (active) | -1.44% (active) | 40.7% | 64.6% | 33.9% | 11% | 35.4% | -26.7% (active) | 15.1% | 90.1% | 7.47% (active) | 6.56% (active) | 24.7% | 12.1% | 9.34% (active) | -14% (active) | 0.358% (active) | 22.4% | 27.3%
COC(=O)[C@]12CC[C@@H](C)[C@H](C)[C@@H]1C1=CC[C@@H]3[C@@]4(C)C[C@@H](O)[C@H](O)[C@@](C)(CO)[C@@H]4[C@H](O)C[C@@]3(C)[C@]1(C)CC2 | -82.5% (active) | -31.7% (active) | -55.9% (active) | -66.3% (active) | -81.6% (active) | -31% (active) | -78.5% (active) | -58.4% (active) | -85.1% (active) | -71.3% (active) | -51.4% (active) | -90.5% (active) | -37.7% (active) | -23.4% (active) | -94.6% (active) | -34.5% (active) | -95.8% (active) | -64% (active) | -93% (active) | -48.4% (active)
NCCNc1ccc2cc(-c3nc4ccccc4[nH]3)c(=O)oc2c1 | 103% | 81.3% | 105% | 66% | 108% | 92.3% | 98.2% | 94.2% | 98.6% | 104% | 79.4% | 108% | 85.1% | 105% | 94.9% | 79.7% | 93.5% | 87.4% | 85% | 93.7%
O=C(CCCC(=O)N/N=C/c1cc(Cl)ccc1O)N/N=C\c1cc(Cl)ccc1O | 42.9% | 13.9% | 31.2% | 37.5% | 39.2% | 26.4% | -5.9% (active) | 14.1% | -1.55% (active) | 12.9% | 28.1% | 55.4% | 58.9% | 48.1% | 21% | 24% | -1.89% (active) | -16.9% (active) | 7.26% (active) | 35.8%
O=S(=O)(NCCO)c1ccc(OCCOc2ccc(S(=O)(=O)NCCO)cc2)cc1 | 107% | 106% | 87% | 89.6% | 102% | 102% | 98.1% | 94.4% | 95% | 102% | 103% | 100% | 95% | 102% | 93.7% | 89.1% | 96.5% | 95.2% | 96.6% | 105%
COc1cc(-c2c(C#N)c(N)n3c(nc4ccccc43)c2C#N)cc(Br)c1OC | 39.1% | 54.6% | 7.41% (active) | 12.6% | -9.32% (active) | 64% | 66% | 41.2% | 54% | 76% | 63.9% | 32.1% | -8.28% (active) | 57.4% | 25.3% | 37.2% | 35.8% | 55.2% | 52.9% | 57.5%
COc1ccc(-c2nnc(SC/C(=N\O)c3ccccc3)o2)cc1 | 100% | 94.2% | 109% | 92.3% | 120% | 95.8% | 101% | 92.7% | 121% | 104% | 97.5% | 95% | 106% | 99.7% | 103% | 86.8% | 97.1% | 81% | 95.1% | 94.3%
